Results from PubChem BioAssay AID1159580 (chemical genetic matrix, 2015).
In all, about 5,500 compounds went through this assay and about 2,000 (36%) were called active. Another 18% or so got no clear call; they are omitted. Rule as the data show it: active = normalized growth mostly below about 0.91 (no sharp cut-off); inconclusive = no clear call, values can overlap the other calls; inactive = mostly above about 0.92. The list shows a part of the results.

Test: chemical genetic growth profiling, strain panel (AID 1159580);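 also: tested at 20 µM; growth read once vehicle control cultures reached saturation at 30 °C; 1 = growth at the plate median or of vehicle wells; lower values mean less growth of the strain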
Details: growth OD

Measured: normalized growth

CC(=O)[C@@]1(O)CCC2C3C[C@H](C)C4=CC(=O)C=CC4(C)[C@@]3(F)[C@@H](O)C[C@@]21C (stereo partly drawn)
inactive: S. cerevisiae deletion strains, locus YJR066W, strain TOR1, hits give low values 0.936 | S. cerevisiae deletion strains, locus YKL009W, strain mrt4, hits give low values 1.01 | S. cerevisiae deletion strains, locus YKL068W, hits give low values 1.01 | S. cerevisiae deletion strains, locus YKL085W, strain MDH1 (second series), hits give low values 1.01 | S. cerevisiae deletion strains, locus YKL085W, strain MDH1, hits give low values 1.01 | S. cerevisiae deletion strains, locus YKL160W, strain elf1, hits give low values 0.976 | S. cerevisiae deletion strains, locus YKL190W, strain CNB1, hits give low values 0.988 | S. cerevisiae deletion strains, locus YKR001C, strain vps1, hits give low values 0.987 | S. cerevisiae deletion strains, locus YKR026C, strain gcn3, hits give low values 0.982 | S. cerevisiae deletion strains, locus YKR091W, strain srl3, hits give low values 0.956 | S. cerevisiae deletion strains, locus YLL001W, strain dnm1, hits give low values 1.01 | S. cerevisiae deletion strains, locus YLL026W, hits give low values 0.979 | S. cerevisiae deletion strains, locus YLL041C, strain sdh2, hits give low values 0.988 | S. cerevisiae deletion strains, locus YLR027C, strain aat2, hits give low values 0.978 | S. cerevisiae deletion strains, locus YLR039C, strain RIC1, hits give low values 1.03 | S. cerevisiae deletion strains, locus YLR058C, strain SHM2, hits give low values 1.01 | S. cerevisiae deletion strains, locus YLR102C, strain apc9, hits give low values 1 | S. cerevisiae deletion strains, locus YLR113W, strain HOG1, hits give low values 0.988 | S. cerevisiae deletion strains, locus YLR221C, strain rsa3, hits give low values 0.968 | S. cerevisiae deletion strains, locus YLR258W, strain gsy2, hits give low values 0.971 | S. cerevisiae deletion strains, locus YLR262C, strain YPT6 (second series), hits give low values 0.981 | S. cerevisiae deletion strains, locus YLR262C, strain YPT6, hits give low values 0.98 | S. cerevisiae deletion strains, locus YLR268W, strain sec22, hits give low values 0.991 | S. cerevisiae deletion strains, locus YLR320W, strain mms22, hits give low values 0.962 | S. cerevisiae deletion strains, locus YLR330W, strain CHS5, hits give low values 1 | S. cerevisiae deletion strains, locus YLR342W, strain FKS1 (second series), hits give low values 0.992 | S. cerevisiae deletion strains, locus YLR342W, strain FKS1, hits give low values 0.979 | S. cerevisiae deletion strains, locus YLR357W, strain rsc2, hits give low values 0.951 | S. cerevisiae deletion strains, locus YLR370C, strain arc18, hits give low values 0.982 | S. cerevisiae deletion strains, locus YLR371W, strain rom2, hits give low values 1 | S. cerevisiae deletion strains, locus YLR384C, strain iki3, hits give low values 0.981 | S. cerevisiae deletion strains, locus YLR418C, strain cdc73, hits give low values 1.02 | S. cerevisiae deletion strains, locus YML016C, strain PPZ1, hits give low values 1 | S. cerevisiae deletion strains, locus YML032C, strain rad52, hits give low values 0.996 | S. cerevisiae deletion strains, locus YML120C, strain ndi1, hits give low values 0.954 | S. cerevisiae deletion strains, locus YML124C, strain tub3, hits give low values 1.01 | S. cerevisiae deletion strains, locus YMR058W, strain fet3, hits give low values 0.983 | S. cerevisiae deletion strains, locus YMR078C, strain ctf18, hits give low values 1 | S. cerevisiae deletion strains, locus YMR125W, strain sto1, hits give low values 0.965 | S. cerevisiae deletion strains, locus YMR129W, hits give low values 0.964 | S. cerevisiae deletion strains, locus YMR205C, strain PFK2, hits give low values 0.975 | S. cerevisiae deletion strains, locus YMR223W, strain ubp8, hits give low values 1.04 | S. cerevisiae deletion strains, locus YMR231W, strain pep5, hits give low values 0.973 | S. cerevisiae deletion strains, locus YMR307W, strain GAS1, hits give low values 0.976 | S. cerevisiae deletion strains, locus YNL067W, strain RPL9B, hits give low values 0.993 | S. cerevisiae deletion strains, locus YNL071W, strain lat1, hits give low values 0.972 | S. cerevisiae deletion strains, locus YNL128W, strain TEP1, hits give low values 1.01 | S. cerevisiae deletion strains, locus YNL153C, strain GIM3, hits give low values 0.992 | S. cerevisiae deletion strains, locus YNL183C, strain NPR1, hits give low values 0.942 | S. cerevisiae deletion strains, locus YNL209W, strain ssb2, hits give low values 0.98 | S. cerevisiae deletion strains, locus YNL233W, strain BNI4, hits give low values 1 | S. cerevisiae deletion strains, locus YNL248C, strain rpa49, hits give low values 0.914 | S. cerevisiae deletion strains, locus YNL250W, strain rad50, hits give low values 1.03 | S. cerevisiae deletion strains, locus YNL271C, strain bni1, hits give low values 1.02 | S. cerevisiae deletion strains, locus YNL298W, strain CLA4, hits give low values 0.999 | S. cerevisiae deletion strains, locus YNL307C, strain MCK1, hits give low values 1.02 | S. cerevisiae deletion strains, locus YNL322C, strain KRE1 (second series), hits give low values 0.955 | S. cerevisiae deletion strains, locus YNR049C, strain mso1, hits give low values 0.951 | S. cerevisiae deletion strains, locus YNR052C, strain pop2, hits give low values 1.01 | S. cerevisiae deletion strains, locus YOL012C, strain htz1 0.807 | S. cerevisiae deletion strains, locus YOL147C, strain pex11, hits give low values 1.01 | S. cerevisiae deletion strains, locus YOR001W, strain rrp6, hits give low values 0.971 | S. cerevisiae deletion strains, locus YOR061W, strain CKA2, hits give low values 1.01 | S. cerevisiae deletion strains, locus YOR069W, strain VPS5, hits give low values 1 | S. cerevisiae deletion strains, locus YOR070C, strain gyp1, hits give low values 0.986 | S. cerevisiae deletion strains, locus YOR080W, strain dia2, hits give low values 0.975 | S. cerevisiae deletion strains, locus YOR083W, strain WHI5, hits give low values 0.974 | S. cerevisiae deletion strains, locus YOR106W, strain vam3, hits give low values 0.977 | S. cerevisiae deletion strains, locus YOR136W, strain idh2, hits give low values 1 | S. cerevisiae deletion strains, locus YOR144C, strain elg1, hits give low values 1 | S. cerevisiae deletion strains, locus YOR184W, strain ser1, hits give low values 1.01 | S. cerevisiae deletion strains, locus YOR231W, strain MKK1, hits give low values 1 | S. cerevisiae deletion strains, locus YOR265W, strain rbl2, hits give low values 0.974 | S. cerevisiae deletion strains, locus YOR270C, strain vph1, hits give low values 0.926 | S. cerevisiae deletion strains, locus YOR290C, strain snf2, hits give low values 0.944 | S. cerevisiae deletion strains, locus YOR316C, strain cot1, hits give low values 1.01 | S. cerevisiae deletion strains, locus YPL051W, strain arl3, hits give low values 0.985 | S. cerevisiae deletion strains, locus YPL055C, strain LGE1, hits give low values 0.993 | S. cerevisiae deletion strains, locus YPL078C, strain atp4, hits give low values 0.992 | S. cerevisiae deletion strains, locus YPL106C, strain sse1, hits give low values 0.922 | S. cerevisiae deletion strains, locus YPL240C, strain hsp82, hits give low values 0.975 | S. cerevisiae deletion strains, locus YPL256C, strain CLN2, hits give low values 0.981 | S. cerevisiae deletion strains, locus YPR119W, strain clb2, hits give low values 1.01 | S. cerevisiae deletion strains, locus YPR141C, strain kar3, hits give low values 1.01 | S. cerevisiae deletion strains, locus YPR163C, strain tif3, hits give low values 1.01 | S. cerevisiae deletion strains, locus YPR167C, strain met16, hits give low values 1.02 | S. cerevisiae deletion strains, strain wtn01, hits give low values 1.01 | S. cerevisiae strains, strain wild type, hits give low values 0.987
